According to PubChem BioAssay (NCI):
Compounds without any hit were thinned out: in the full panel of roughly 79,000, 15% have a hit. Values without a mark were called inactive. Calls of active or inactive are those of the source. Cut-off read from the data, not from the text of the source: active = growth inhibition above about 70%; inactive = the rest.

Key:
[1] = NCI Yeast Anticancer Drug Screen. Data for the rad50 strain (AID 155);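 note: 0% = growth of vehicle-only cultures of the same strain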; conditions: S. cerevisiae rad50 strain growth inhibition, stronger effect = higher value
How it was run: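 A DNA repair-deficient yeast mutant serves as the test organism; compound-induced growth inhibition is calculated against vehicle-treated cells.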

[2] = NCI Yeast Anticancer Drug Screen. Data for the mec2-1 strain (AID 157); conditions: S. cerevisiae mec2-1 strain, stronger effect = higher value
How it was run: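 Readout is yeast growth inhibition, normalised to vehicle-treated controls, in the mec2-1 strain exposed to compound.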

[3] = NCI Yeast Anticancer Drug Screen. Data for the sgs1 mgt1 strain (AID 161);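 note: 0% = growth of cultures given vehicle only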; conditions: S. cerevisiae sgs1 mgt1 strain, stronger effect = higher value
How it was run: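 Growth of a repair-deficient yeast mutant was monitored after compound treatment and expressed as inhibition relative to vehicle-treated cultures.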

[4] = NCI Yeast Anticancer Drug Screen. Data for the cln2 rad14 strain (AID 165);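 note: 0% = growth equal to vehicle treated cultures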; conditions: S. cerevisiae cln2 rad14 strain, stronger effect = higher value
How it was run: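 Relative to vehicle controls, growth inhibition of compound-treated cln2 rad14 yeast was recorded.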

[5] = NCI Yeast Anticancer Drug Screen. Data for the bub3 strain (AID 167); conditions: S. cerevisiae bub3 mutant strain, stronger effect = higher value
How it was run: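 Inhibition values come from growth of compound-treated mutant yeast normalised to vehicle-treated controls.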

[6] = NCI Yeast Anticancer Drug Screen. Data for the mlh1 rad18 strain (AID 175); conditions: S. cerevisiae mlh1 rad18 strain growth inhibition, stronger effect = higher value
How it was run: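 Test agents were incubated with a yeast strain of defined genotype (DNA damage repair defect). Inhibition of growth was derived by comparison with vehicle-exposed cultures.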

[7] = at 5.0 µM (retest, dose inferred, filed as 0.5)
[8] = at 50.0 µM (retest, dose inferred, filed as 5.0)

| Structure (SMILES) | growth inhibition [1, 7] | growth inhibition [1, 8] | growth inhibition ([1]; at 50.0 µM) | growth inhibition [2, 7] | growth inhibition [2, 8] | growth inhibition ([2]; at 50.0 µM) | growth inhibition [3, 7] | growth inhibition [3, 8] | growth inhibition ([3]; at 50.0 µM) | growth inhibition [4, 7] | growth inhibition [4, 8] | growth inhibition ([4]; at 50.0 µM) | growth inhibition [5, 7] | growth inhibition [5, 8] | growth inhibition ([5]; at 50.0 µM) | growth inhibition [6, 7] | growth inhibition [6, 8] | growth inhibition ([6]; at 50.0 µM) |
| --- | --- | --- | --- | --- | --- | --- | --- | --- | --- | --- | --- | --- | --- | --- | --- | --- | --- | --- |
| Cc1cc(C)c(O)c(C2CC3CCC2(C)C3(C)C)c1 (configuration not stated) | 2% | 87% (active) | 95.6% (active) | 1% | 92% (active) | 95% (active) | 5% | 91% (active) | 95.8% (active) | 4% | 91% (active) | 95.2% (active) | 7% | 92% (active) | 96.5% (active) | -1% | 94% (active) | 95.5% (active) |
| Cc1ccc(O)c(N=Nc2ccc(Cl)cc2)c1 | 0% | 2% | -3.95% | 4% | -2% | -1.95% | -3% | 17% | -20.8% | 1% | -8% | 7.2% | 1% | -8% | 4.4% | -3% | -1% | -23.2% |
| NC(=O)SCC(=O)Nc1ccccc1 | 5% | 82% (active) | 86.5% (active) | -1% | 83% (active) | 67.9% | 1% | 82% (active) | 87.8% (active) | 5% | 81% (active) | 80% (active) | 3% | 83% (active) | 83.6% (active) | 3% | 87% (active) | 87.2% (active) |
| Clc1nn2nnnc2c2ccccc12 | -133% | 87% (active) | 80.2% (active) | -35% | 82% (active) | 81.2% (active) | -46% | 65% | 51.5% | -51% | 24% | -31.6% | -51% | 77% (active) | 65% | -102% | 74% (active) | 73.8% (active) |
| CCCCCCCCCCCC(=O)OCC1CO1 (configuration not stated) | -6% | -26% | -11.7% | -13% | -8% | -4.65% | 6% | 1% | 24.6% | 29% | -55% | 34% | 9% | -44% | -6.5% | -16% | 3% | -11.4% |
| C[N+](C)(C)CC(=O)N/N=C(\C(=O)NC1=C(Cl)C(=O)c2ccccc2C1=O)C(C#N)c1nc(-c2ccc([N+](=O)[O-])cc2)cs1 (configuration not stated) | 27% | 98% (active) | 76% (active) | 6% | 97% (active) | 56.6% | 11% | 97% (active) | 60.3% | 13% | 91% (active) | 50.6% | -23% | 97% (active) | 75.2% (active) | 13% | 97% (active) | 78.7% (active) |
| CN(C)S(=O)(=O)c1cc(Cl)ccc1NN | -114% | -20% | 59.6% | -44% | -41% | 36.9% | -56% | -21% | 44% | -41% | -22% | 19.2% | -71% | -14% | 78.4% (active) | -119% | -32% | 48.6% |
| O=C(Nc1ccc(Cl)cc1)OCCOCCOC(=O)Nc1ccc(Cl)cc1 | 9% | 97% (active) | 95.8% (active) | 0% | 97% (active) | 97% (active) | 25% | 93% (active) | 97.9% (active) | 6% | 97% (active) | 98.2% (active) | -7% | 97% (active) | 98.7% (active) | 4% | 96% (active) | 98% (active) |
| CSC1=Nc2ccccc2SC(c2ccccc2)C1c1ccccc1 (configuration not stated) | 4% | 14% | 20.1% | 0% | 15% | 29.3% | 6% | 17% | 67% | -3% | -9% | 84.7% (active) | 5% | 7% | 53.3% | 3% | 8% | 63.9% |
| O=C(Nc1cccc(Cl)c1)OCCOC(=O)Nc1cccc(Cl)c1 | 30% | 99% (active) | 99.5% (active) | 3% | 99% (active) | 99.2% (active) | 22% | 100% (active) | 99.3% (active) | 2% | 98% (active) | 98.4% (active) | -4% | 99% (active) | 99.4% (active) | 4% | 98% (active) | 98.9% (active) |
| Nc1ncnc2nc(SCCO)[nH]c12 | -1% | -2% | 9.4% | 4% | 0% | -4.9% | -1% | -4% | 12.9% | 0% | -5% | 31.4% | 3% | -2% | 9.15% | -2% | -3% | 39.1% |
| O=C1C(c2ccccc2)=[N+]([O-])c2cc([N+](=O)[O-])c(/C(Cl)=C/c3ccccc3)cc21 | 4% | 8% | 54.8% | 5% | 33% | 94.5% (active) | 6% | 16% | 71.5% (active) | 11% | 9% | 39.2% | 7% | 7% | 97.9% (active) | 3% | 3% | 96.2% (active) |
| CN(C)c1ccc(/C=N/N=C(/C#N)[S][Sn]([S]/C(C#N)=N/N=C/c2ccc(N(C)C)cc2)([c]2ccccc2)[c]2ccccc2)cc1 | 7% | 95% (active) | 98.3% (active) | 1% | 96% (active) | 96.5% (active) | 10% | 92% (active) | 97.7% (active) | 0% | 89% (active) | 95.9% (active) | -19% | 98% (active) | 95.7% (active) | 5% | 96% (active) | 97.4% (active) |
| CC(=O)N[C@H]1CC[C@H]2[C@@H]3CCC4=CC(=O)CC[C@]4(C)[C@H]3CC[C@]12C | 5% | 94% (active) | 33.2% | -11% | 95% (active) | 94.5% (active) | 10% | -10% | 94.2% (active) | -8% | 97% (active) | 79.5% (active) | -1% | 97% (active) | 98% (active) | -4% | 95% (active) | 93.8% (active) |
| N=c1n(CC(=O)NC23CC4CC(CC(C4)C2)C3)c2ccccc2n1CC(=O)NC12CC3CC(CC(C3)C1)C2 | -4% | 34% | 59.1% | -15% | 8% | 34.2% | -2% | 42% | 44.5% | -14% | 25% | 44% | -19% | 12% | 59.5% | -5% | 27% | 79.1% (active) |
| CC(O)(c1ccccc1)c1ccccc1S(=O)(=O)Nc1ccccc1 (configuration not stated) | -7% | 99% (active) | 99.2% (active) | 6% | 91% (active) | 98.8% (active) | -4% | 99% (active) | 98.5% (active) | 12% | 33% | 98.5% (active) | -5% | 46% | 98.9% (active) | -2% | 98% (active) | 98.4% (active) |
| COC(=O)c1ccc([N+](=O)[O-])o1 | 7% | 42% | 70.7% (active) | 7% | 38% | 46.4% | 4% | 26% | 76.8% (active) | -5% | 5% | 23.2% | 0% | 71% (active) | 62.1% | 13% | 56% | 72.3% (active) |
| O=C1c2cccc(NCCNCCO)c2C(=O)c2cccc(NCCNCCO)c21 | 18% | 58% | -10.3% | -8% | -8% | 7% | 17% | 13% | 31% | 24% | 32% | 15.4% | 15% | 22% | 45.1% | 8% | 15% | 8.2% |
| Cc1ccc(N2C(N)=C(C#N)C(C#N)(C#N)C2c2ccccc2)cc1 (configuration not stated) | 22% | 70% (active) | 31.1% | 26% | 82% (active) | 38.1% | 20% | 51% | 55% | 14% | 41% | 24.4% | 25% | 50% | 64.7% | 25% | 88% (active) | 90.5% (active) |
